Reference: PubChem BioAssay AID493029 (Johns Hopkins Ion Channel Center, 2011)
Out of some 1,000 compounds screened, about 140 (14%) were called active. The rule behind the calls is not given here. The full list was thinned out, with actives kept by preference.

Test: non-target flux effects, untransfected CHO, cell-based, thallium flux, counter-screen for KCNQ2 inhibitor project (AID 493029);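 for activity change: 0% = vehicle negative controls with stimulus buffer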
Settings: parental CHO cells, at 10 µM; stronger effect = lower value
For CN(C)CC1Oc2ccccc2OC1(O)c1ccccc1 (configuration not stated), the activity change was -23% (active). With O=C(NC(c1ccc(Cl)cc1)P(=O)(Oc1ccccc1)Oc1ccccc1)OCc1ccccc1 (configuration not stated) the activity change was “inactive”.
